{"source": "the antibiotic and cytotoxicity screens of Wong et al. (2023)", "note": "The whole screen tested about 39,000 compounds, of which about 3,300 (8.5%) were called active. For the sample, actives were picked, then their nearest neighbours and some compounds at random."}
{"test_system": "HepG2", "assay": "cytotoxicity call (relative viability < 0.9)", "details": "10 µM"}
{"smiles": "COCCOC(=O)N1C(=O)[C@@]2(c3cc(C#Cc4ccc(OC)cc4)ccc31)[C@H](c1ccc(O)cc1)N1[C@H](c3ccccc3)[C@H](c3ccccc3)OC(=O)[C@H]1[C@@H]2C(=O)N1CCCCCCC1", "cytotoxicity call": "active"}
{"smiles": "C[C@@H]1CN([C@H](C)CO)C(=O)c2cc(NC(=O)CCCN(C)C)ccc2O[C@@H](C)CCCCO[C@H]1CN(C)Cc1ccc(C(F)(F)F)cc1", "cytotoxicity call": "inactive"}
{"smiles": "C[C@@H](CO)N1CC[C@H](CN(C)Cc2ccc(Oc3ccccc3)cc2)Oc2c(NC(=O)c3ccncc3)cccc2C1=O", "cytotoxicity call": "inactive"}
{"smiles": "CO[C@@H]1CN(C)C(=O)c2ccc(NS(=O)(=O)c3ccccc3C)cc2OC[C@H](C)N(S(C)(=O)=O)C[C@H]1C", "cytotoxicity call": "inactive"}
{"smiles": "C[C@H](CO)N1C[C@H](C)[C@@H](CN(C)Cc2ccc(-c3ccccc3)cc2)Oc2ccc(NS(=O)(=O)c3ccccc3)cc2C1=O", "cytotoxicity call": "inactive"}
{"smiles": "COc1cc(F)c(F)c(Nc2ccc(I)cc2F)c1NS(=O)(=O)C1(C[C@H](O)CO)CC1", "cytotoxicity call": "inactive"}
{"smiles": "Cc1ccc(S(=O)(=O)N[C@@H]2CC[C@@H](CCNC(=O)CN3CCOCC3)O[C@@H]2CO)cc1", "cytotoxicity call": "inactive"}
{"smiles": "C[C@@H]1CN([C@H](C)CO)C(=O)c2cc(NC(=O)Nc3ccc4c(c3)OCO4)ccc2O[C@@H](C)CCCCO[C@H]1CN(C)Cc1ccc(C(F)(F)F)cc1", "cytotoxicity call": "active"}
{"smiles": "C[C@H](CO)N1C[C@H](C)[C@H](CN(C)S(=O)(=O)c2cccs2)Oc2ccc(NS(=O)(=O)c3ccccc3)cc2CC1=O", "cytotoxicity call": "inactive"}
{"smiles": "Cc1ccccc1[C@@H](c1ncccc1C)N(C)C(=O)C1CCN(CCOc2ccc(Cl)cc2Cl)CC1", "cytotoxicity call": "inactive"}
{"smiles": "Cc1ccc(S(=O)(=O)N(C)C[C@@H]2Oc3cc(C#Cc4ccccc4)ccc3S(=O)(=O)N([C@@H](C)CO)C[C@@H]2C)cc1", "cytotoxicity call": "inactive"}
{"smiles": "C[C@@H]1CCCCO[C@H](CN(C)S(=O)(=O)c2cn(C)cn2)[C@@H](C)CN([C@H](C)CO)C(=O)c2cc(N(C)C)ccc2O1", "cytotoxicity call": "inactive"}
{"smiles": "C[C@@H]1CCCCO[C@H](CN(C)S(=O)(=O)c2ccc(Cl)cc2)[C@@H](C)CN([C@@H](C)CO)C(=O)c2cc(NC(=O)NC3CCCCC3)ccc2O1", "cytotoxicity call": "inactive"}
{"smiles": "CN1CCN(C(=O)C[C@@H]2CC[C@@H]3[C@H](COC[C@H](O)CN3C(=O)Nc3cc(Cl)cc(Cl)c3)O2)CC1", "cytotoxicity call": "inactive"}
{"smiles": "COC1=C(OC)C(=O)C(C/C=C(\\C)CC/C=C(\\C)CC/C=C(\\C)CC/C=C(/C)CC/C=C(\\C)CC/C=C(\\C)CC/C=C(\\C)CC/C=C(\\C)CC/C=C(\\C)CCC=C(C)C)=C(C)C1=O", "cytotoxicity call": "inactive"}
{"smiles": "Cc1ccc(S(=O)(=O)Nc2ccc3c(c2)C(=O)N([C@@H](C)CO)C[C@@H](C)[C@@H](CN(C)Cc2ccc4c(c2)OCO4)OCCCC[C@H](C)O3)cc1", "cytotoxicity call": "inactive"}
{"smiles": "C[C@H]1CN([C@@H](C)CO)C(=O)c2cccc(NC(=O)Nc3ccc4c(c3)OCO4)c2O[C@@H]1CN(C)Cc1ccc(Oc2ccccc2)cc1", "cytotoxicity call": "inactive"}
{"smiles": "CCN(CC)C(=O)c1ccc[n+](CC(N)=O)c1", "cytotoxicity call": "inactive"}
{"smiles": "C=CCOC(=O)[C@@H]1[C@H]2C(=O)O[C@H](c3ccccc3)[C@H](c3ccccc3)N2[C@H](c2ccc(OCCOC(=O)[C@H]3C[C@H]4C(=O)NCC(=O)N4[C@H]3c3cccc(OCCO)c3)cc2)[C@@]12C(=O)Nc1ccc(I)cc12", "cytotoxicity call": "inactive"}
{"smiles": "COc1ccc(NC(=O)Nc2cccc3c2O[C@@H](CN(C)Cc2ccc(Oc4ccccc4)cc2)[C@@H](C)CN([C@H](C)CO)C3=O)cc1", "cytotoxicity call": "active"}
{"smiles": "C[C@H]1CCCN(C(=O)N2c3ccccc3Sc3ccccc32)C1", "cytotoxicity call": "inactive"}
{"smiles": "COc1ccc2c3c([nH]c2c1)[C@H](CO)N(C[C@]13CN(Cc2ccccc2F)C1)S(=O)(=O)c1cn(cn1)C", "cytotoxicity call": "inactive"}
{"smiles": "C[C@@H]1CCCCO[C@H](CN(C)S(=O)(=O)c2cn(C)cn2)[C@H](C)CN([C@@H](C)CO)C(=O)c2cc(NC(=O)CCCN(C)C)ccc2O1", "cytotoxicity call": "inactive"}
{"smiles": "COc1ccc2c3c([nH]c2c1)[C@H](CO)N(Cc1cc(ccc1F)F)C[C@]13CCN(CC1)C(=O)CN(C)C", "cytotoxicity call": "inactive"}
{"smiles": "C[C@@H]1CCCCO[C@@H](CN(C)C(=O)C2CCCCC2)[C@@H](C)CN([C@@H](C)CO)C(=O)c2cc(NC(=O)NC3CCCCC3)ccc2O1", "cytotoxicity call": "inactive"}
{"smiles": "Cc1ccc(S(=O)(=O)Nc2ccc3c(c2)C(=O)N([C@H](C)CO)C[C@@H](C)[C@H](CN(C)Cc2ccc(C(F)(F)F)cc2)OCCCC[C@H](C)O3)cc1", "cytotoxicity call": "active"}
{"smiles": "C[C@H](CO)N1C[C@H](C)[C@@H](CN(C)C(=O)Cc2ccccc2)OCCCC[C@H](C)Oc2ccc(NC(=O)Nc3ccc(F)cc3)cc2C1=O", "cytotoxicity call": "inactive"}
{"smiles": "C[C@@H]1CCCCO[C@@H](CN(C)C(=O)c2ccncc2)[C@@H](C)CN([C@@H](C)CO)C(=O)c2cc(NC(=O)C3CCCCC3)ccc2O1", "cytotoxicity call": "inactive"}
{"smiles": "OC[C@H]1O[C@@H](n2cnc3c(NCc4ccco4)ncnc32)[C@H](O)[C@@H]1O", "cytotoxicity call": "active"}
{"smiles": "C[C@H]1CN([C@@H](C)CO)C(=O)Cc2cc(NS(=O)(=O)c3ccccc3)ccc2O[C@H]1CN(C)Cc1ccc(Cl)c(Cl)c1", "cytotoxicity call": "inactive"}
{"smiles": "O=C(O[C@@H]1Cc2c(O)cc(O)cc2O[C@@H]1c1cc(O)c(O)c2c(=O)c(O)cc([C@H]3Oc4cc(O)cc(O)c4C[C@H]3O)c-2c1)c1cc(O)c(O)c(O)c1", "cytotoxicity call": "active"}
{"smiles": "O=C(C[C@H]1C=C[C@@H](NS(=O)(=O)c2ccccc2)[C@H](CO)O1)NCc1ccncn1", "cytotoxicity call": "inactive"}
{"smiles": "C[C@H](N)c1ccc(Cl)cc1", "cytotoxicity call": "inactive"}
{"smiles": "C[C@@H]1CN([C@H](C)CO)C(=O)c2cc(NC(=O)Nc3ccc(C(F)(F)F)cc3)ccc2O[C@H]1CN(C)Cc1ccccc1", "cytotoxicity call": "active"}
{"smiles": "C[C@H](CO)N1C[C@H](C)[C@@H](CN(C)S(=O)(=O)c2ccc(Cl)cc2)OCCCC[C@H](C)Oc2ccc(NC(=O)Nc3ccc(F)cc3)cc2C1=O", "cytotoxicity call": "inactive"}
{"smiles": "C[C@H]1CCCCO[C@H](CN(C)C(=O)Nc2ccc(F)cc2)[C@@H](C)CN([C@@H](C)CO)C(=O)c2cc(NS(=O)(=O)c3ccc(F)cc3)ccc2O1", "cytotoxicity call": "active"}
{"smiles": "COc1ccccc1O[C@@H](C)C(=O)NN", "cytotoxicity call": "inactive"}
{"smiles": "C[C@@H]1CCCCO[C@@H](CN(C)S(=O)(=O)c2cccs2)[C@H](C)CN([C@@H](C)CO)C(=O)c2cc(NC(=O)Cc3ccccc3)ccc2O1", "cytotoxicity call": "inactive"}
{"smiles": "COc1cccc(S(=O)(=O)N[C@H]2C=C[C@H](CC(=O)NC3CCC3)O[C@@H]2CO)c1", "cytotoxicity call": "inactive"}
{"smiles": "O=C(C[C@H]1C[C@@H]2c3cc(NC(=O)c4ccc5c(c4)OCO5)ccc3O[C@@H]2[C@@H](CO)O1)NCCN1CCCCC1", "cytotoxicity call": "inactive"}
{"smiles": "O=C1NC2=C(C(=O)OC2)[C@H](c2ccccc2)N1", "cytotoxicity call": "active"}
{"smiles": "C[C@@H]1CN([C@@H](C)CO)C(=O)c2cc(NS(=O)(=O)c3ccccc3)ccc2O[C@H]1CN(C)Cc1ccc(Oc2ccccc2)cc1", "cytotoxicity call": "inactive"}
{"smiles": "COc1cccc(S(=O)(=O)N(C)C[C@H]2Oc3ncc(C#CCN(C)C)cc3C(=O)N([C@H](C)CO)C[C@@H]2C)c1", "cytotoxicity call": "inactive"}
{"smiles": "C[C@H](CO)N1C[C@H](C)[C@@H](CN(C)Cc2ccncc2)OCCCC[C@H](C)Oc2ccc(NS(=O)(=O)c3ccc(Cl)cc3)cc2C1=O", "cytotoxicity call": "inactive"}
{"smiles": "C[C@@H]1CCCCO[C@@H](CN(C)S(C)(=O)=O)[C@H](C)CN([C@@H](C)CO)C(=O)c2cc(NS(=O)(=O)c3cn(C)cn3)ccc2O1", "cytotoxicity call": "inactive"}
{"smiles": "O=C(C1=C[C@@H](c2coc3ccccc3c2=O)C[C@@H](OCCCCO)O1)N1CCN(Cc2ccc3c(c2)OCO3)CC1", "cytotoxicity call": "inactive"}
{"smiles": "Cc1ccccc1OC[C@@H](O)CO", "cytotoxicity call": "inactive"}
{"smiles": "CCNC(=O)c1coc(C)n1", "cytotoxicity call": "inactive"}
{"smiles": "COc1ccc(NC(=O)N(C)C[C@@H]2Oc3ccc(NS(C)(=O)=O)cc3CC(=O)N([C@@H](C)CO)C[C@@H]2C)cc1", "cytotoxicity call": "inactive"}
{"smiles": "C[C@@H]1CN([C@@H](C)CO)C(=O)c2cc(NC(=O)c3ccncc3)ccc2O[C@@H](C)CCCCO[C@@H]1CN(C)Cc1ccccc1", "cytotoxicity call": "inactive"}
{"smiles": "C[C@H](CO)N1C[C@H](C)[C@@H](CN(C)S(=O)(=O)c2ccc(Cl)cc2)Oc2ccc(N(C)C)cc2CC1=O", "cytotoxicity call": "inactive"}
{"smiles": "C[C@@H]1CN([C@@H](C)CO)C(=O)c2cccc(NS(=O)(=O)c3cccs3)c2O[C@@H]1CN(C)CC1CC1", "cytotoxicity call": "inactive"}
{"smiles": "COc1cccc(S(=O)(=O)N2C[C@H](O)COC[C@@H]3O[C@H](CC(=O)N4CCN(c5ccccc5)CC4)CC[C@H]32)c1", "cytotoxicity call": "inactive"}
{"smiles": "Cc1cc(=O)n2ncnc2n1CC(=O)NN", "cytotoxicity call": "inactive"}
{"smiles": "C[C@@H]1CN([C@@H](C)CO)C(=O)c2cccc(NC(=O)c3cnccn3)c2O[C@@H]1CN(C)S(=O)(=O)c1cccs1", "cytotoxicity call": "inactive"}
{"smiles": "O=C(C[C@H]1CC[C@H]2[C@@H](COC[C@H](O)CN2S(=O)(=O)c2ccc(Cl)cc2)O1)N[C@H]1CCN(Cc2ccccc2)C1", "cytotoxicity call": "inactive"}
{"smiles": "O=C(Nc1nn[nH]n1)C1CCCCC1", "cytotoxicity call": "inactive"}
{"smiles": "COc1ccc(C2Sc3ccccc3N(CCN(C)C)C(=O)C2OC(C)=O)cc1.Cl", "note": "(stereo not drawn)", "cytotoxicity call": "inactive"}
{"smiles": "CCC(=O)N(C)C[C@H]1Oc2ncc(C#C[C@H](C)O)cc2C(=O)N([C@H](C)CO)C[C@@H]1C", "cytotoxicity call": "inactive"}
{"smiles": "C[C@@H]1CCCCO[C@@H](CN(C)S(=O)(=O)c2ccc(Cl)cc2)[C@H](C)CN([C@@H](C)CO)C(=O)c2cc(NC(=O)CCC(F)(F)F)ccc2O1", "cytotoxicity call": "active"}
{"smiles": "C[C@@H]1CCCCO[C@H](CN(C)C(=O)NC2CCCCC2)[C@@H](C)CN([C@@H](C)CO)C(=O)c2cc(NS(=O)(=O)c3ccccc3)ccc2O1", "cytotoxicity call": "inactive"}
{"smiles": "C[C@@H]1CCCCO[C@@H](CN(C)C(=O)Nc2ccccc2)[C@@H](C)CN([C@H](C)CO)C(=O)c2cc(NS(=O)(=O)c3ccc(Cl)cc3)ccc2O1", "cytotoxicity call": "inactive"}
